Counter-ions that a name gives are not always drawn. In all, about 2,000 compounds were measured (“fractional viability relative to vehicle”: median about 0.91, lowest 2% from about 0.045 on). Many of the other results were omitted from the sample, so the lowest values are more common in it than they were.
Tested on: TYKNU
Assay: fractional viability relative to vehicle; TYKNU is a high-grade serous ovarian cancer line; higher = less growth inhibition
Details: 72 h
Outline: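 TYKNU control cells or lentiCRISPRv2 knockout derivatives were plated at 500 cells per well in duplicate into drug-stamped 384-well plates holding a ~2100-compound library at 2 or 10 μM. Culture was in RPMI 1640 with 10% FBS at 37 °C in 5% CO2, with 72 h of drug treatment. Viability was measured by Cell Titer Glo luminescence, and the averaged duplicate treatment wells were normalised to duplicate control wells at the same plate position.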

[1] = 2uM, genotype: DNM1L knockout (sgDNM1L #1)
[2] = 2uM, genotype: sgCTRLA1 (non-targeting control)
[3] = 10uM, genotype: DNM1L knockout (sgDNM1L #1)
[4] = 10uM, genotype: sgCTRLA1 (non-targeting control)

Row | SMILES | fractional viability [1] | fractional viability [2] | fractional viability [3] | fractional viability [4]
1 | COc1ccc(C(=O)CC2(O)C(=O)Nc3c(Cl)ccc(Cl)c32)cc1 (configuration not stated) | 0.264 | 0.243 | 0.175 | 0.186
2 | Cc1ccc(NC(=O)c2ccc(CN3CCN(C)CC3)cc2)cc1Nc1nccc(-c2cccnc2)n1 [Imatinib (STI571)] | 1.18 | 1.1 | 0.839 | 0.867
3 | Cc1ccc(NC(=O)c2ccc(CN3CCN(C)CC3)cc2)cc1Nc1nccc(-c2cccnc2)n1 [Imatinib Mesylate (STI571)] | 1.08 | 1.12 | 0.599 | 0.612
4 | CCN1CCN(Cc2ccc(C(=O)Nc3ccc(C)c(Oc4ccc5c(c4)CC(=O)N5)c3)cc2C(F)(F)F)CC1 | 0.704 | 0.758 | 0.477 | 0.756
5 | Cc1ccc(C(=O)Nc2ccc(CN3CCN(C)CC3)c(C(F)(F)F)c2)cc1C#Cc1cnc2cccnn12 | 0.227 | 0.185 | 0.0344 | 0.0177
6 | Cc1ccc(NC(=O)c2ccc(CN3CC[C@H](N(C)C)C3)c(C(F)(F)F)c2)cc1Nc1nccc(-c2cncnc2)n1 [Bafetinib (INNO-406)] | 0.684 | 0.569 | 0.0871 | 0.0998
7 | Cc1ccc(C(=O)Nc2ccc(CN3CCN(C)CC3)c(C(F)(F)F)c2)cc1C#Cc1cnc2[nH]ncc2c1 | 0.214 | 0.169 | 0.0362 | 0.0116
8 | Cc1ccc(NC(=O)c2ccc(CN3CCN(C)CC3)cc2)cc1Nc1nc(-c2cccnc2)cs1 [Masitinib (AB1010)] | 1.29 | 1.09 | 0.779 | 0.775
9 | CC(C)n1nc(-c2ccc3oc(N)nc3c2)c2c(N)ncnc21 | 0.194 | 0.191 | 0.181 | 0.171
10 | Cc1nc(N(C)C(=O)Cc2ccc(-c3ccccn3)cc2)sc1S(N)(=O)=O [Pritelivir (BAY 57-1293)] | 0.897 | 0.947 | 0.855 | 0.818
11 | COc1cccc(C=NCCN=Cc2cccc(OC)c2[O-])c1[O-].[Cl-].[Mn+3] | 0.805 | 0.978 | 0.756 | 0.897
12 | Cc1nc2ccc(-n3ncc(C(=O)c4cc5ccccc5[nH]4)c3N)cc2[nH]1 | 0.935 | 0.923 | 0.958 | 0.819
13 | Cc1ccc(NC(=O)C2(c3ccc4c(c3)OC(F)(F)O4)CC2)nc1-c1cccc(C(=O)O)c1 [VX-809 (Lumacaftor)] | 0.94 | 1.12 | 0.933 | 1.06
14 | CCO[C@@H]1OC(=O)C[C@@H]1NC(=O)[C@@H]1CCCN1C(=O)[C@@H](NC(=O)c1ccc(N)c(Cl)c1)C(C)(C)C | 0.968 | 1.18 | 0.898 | 1.09
15 | CCC1C/C(=C\c2cccnc2)C(=O)/C(=C/c2cccnc2)C1 (configuration not stated) | 0.104 | 0.0876 | 0.0563 | 0.0253
16 | COc1cc2c(cc1OC)[C@@H]1Cc3ccc(OC)c(OC)c3CN1CC2 [Rotundine] | 1.17 | 1.06 | 1.18 | 1.01
17 | CC[C@]12C=CCN3CC[C@@]4(c5cc([C@@]6(C(=O)OC)C[C@@H]7C[C@@H](C(C)(F)F)CN(Cc8c6[nH]c6ccccc86)C7)c(OC)cc5N(C)[C@H]4[C@@](O)(C(=O)OC)[C@@H]1OC(C)=O)[C@@H]32 [Vinflunine Tartrate] | 0.191 | 0.144 | 0.142 | 0.114
18 | O=C(CCCCCN1C(=O)c2cccc3cccc(c23)C1=O)NO [Scriptaid] | 0.411 | 0.51 | 0.108 | 0.109
19 | O=C(O)C1=C[C@@H](O)[C@@H](O)[C@H](O)C1 [Shikimic Acid] | 0.996 | 1.17 | 0.84 | 1.06
20 | COCC[n+]1c2c(n(Cc3cnccn3)c1C)C(=O)c1ccccc1C2=O [YM155 (Sepantronium Bromide)] | 0.0411 | 0.0393 | 0.0214 | 0.0241
21 | COc1cc2ncnc(Sc3nnc(C)s3)c2cc1OC | 0.747 | 0.866 | 0.0591 | 0.0581
22 | O=C(C[S+]([O-])Cc1ccco1)NC/C=C\COc1cc(CN2CCCCC2)ccn1 (configuration not stated) [Lafutidine] | 1 | 1.2 | 0.826 | 1.06
23 | O=C([O-])c1ccccc1O.[Na+] [Sodium salicylate] | 1.08 | 1.09 | 0.913 | 1.03
24 | CN1CCN(c2ccc3nc(-c4c(N)c5c(F)cccc5[nH]c4=O)[nH]c3c2)CC1 [Dovitinib (TKI-258, CHIR-258)] | 0.523 | 0.465 | 0.119 | 0.0963
25 | CN1CCN(c2ccc3nc(-c4c(N)c5c(F)cccc5[nH]c4=O)[nH]c3c2)CC1 [Dovitinib (TKI258) Lactate] | 0.398 | 0.423 | 0.0366 | 0.0252
26 | O=C(O)c1ccc(N2C(=O)/C(=C\c3ccc(-c4ccc([N+](=O)[O-])cc4)o3)C=C2c2ccccc2)cc1 | 0.851 | 0.873 | 0.899 | 0.776
27 | O=c1ncccn1[C@@H]1O[C@H](CO)[C@@H](O)[C@H]1O [Zebularine] | 0.97 | 1.06 | 0.676 | 0.938
28 | O=C(Nc1ccccc1)N1CCN(c2nc(-c3ccccc3)ns2)CC1 | 1.06 | 1.14 | 0.828 | 0.976

— the supplement of paper PMC5919970
